Laboratory results published in PubChem BioAssay (NCI).
The panel holds about 83,000 compounds, 20% with a hit somewhere; the sample as a whole holds those more often.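 For each line, cells grew in 96-well plates with the test compound present at a single concentration for 48 hours.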 The source made the active and inactive calls. Rule for the calls: active = growth percent below 10; inactive = the rest.

Key:
Assay in all cases: NCI-60 one-dose screen, 48 h (100 = growth as untreated, 0 = no growth, -100 = all killed)
Details in all cases: 10 µM unless noted
[1] = tested on: NCI-H23 lung
[2] = tested on: NCI-H226 lung
[3] = tested on: NCI-H322M lung
[4] = tested on: HOP-62 NSCLC
[5] = tested on: NCI-H460 lung
[6] = tested on: HOP-92 NSCLC
[7] = tested on: NCI-H522 lung
[8] = tested on: A549/ATCC NSCLC
[9] = tested on: 786-0 renal
[10] = tested on: COLO 205 colon

Measured: growth

COc1ccc2c(c1)c(/C=N/Nc1ccnc3cc(Cl)ccc13)cn2C
active: [1] -80.5% | [2] -52.3% | [3] -95.1% | [4] -81.1% | [5] -79.1% | [6] -81.7% | [7] -65.4% | [8] -69.7% | [9] -81.3% | [10] -86.6%

O=C(Nc1cc(C(F)(F)F)cc(C(F)(F)F)c1)Nc1ccc2oc(=O)ccc2c1
inactive: [2] 18.8% | [3] 13.4% | [4] 23.9% | [8] 15.2% | [9] 10.6%
active: [1] -0.22% | [5] 6.36% | [6] -26.2% | [7] -13.5% | [10] -12.3%

CC(Nc1c(C#N)cnc2ccc(-c3cncc(O)c3)cc12)c1ccccc1 (stereo not given)
inactive: [8] 15.9% | [10] 57.6%
active: [1] 1.12% | [2] 2.59% | [3] -36.8% | [4] 5.27% | [5] 0.377% | [6] -3.64% | [7] -43.4% | [9] -1.52%

COc1cc(-c2nc(-c3ccccc3)[nH]c2-c2ccnc(NCCCNS(=O)(=O)c3ccc(C)cc3)n2)ccc1F
inactive: [1] 103% | [2] 75.7% | [3] 93.1% | [4] 150% | [5] 91.9% | [6] 122% | [7] 80% | [8] 74.2% | [9] 94.5% | [10] 96%

COc1ccc2[nH]cc(-c3nc(N)nnc3-c3cn(C)c4ccc(Br)cc34)c2c1
active: [7] 7.41%
inactive: [1] 43.9% | [2] 34.7% | [3] 53.7% | [4] 38.9% | [5] 15.1% | [6] 44% | [8] 35.6% | [9] 24.1% | [10] 20%

Cc1ccc(C)c(NC2=C(Cl)C(=O)c3nc(C)ccc3C2=O)c1
active: [1] -38% | [4] 7.19% | [6] -13.8% | [7] -35.9% | [9] 4.67%
inactive: [2] 10.5% | [3] 24.2% | [5] 48.9% | [8] 31% | [10] 107%

Cc1ccc(/C=N/Nc2nc(Nc3ccccc3)nc(Nc3ccc(S(N)(=O)=O)cc3)n2)cc1
inactive: [1] 76.7% | [2] 79.3% | [3] 90.8% | [4] 86.8% | [5] 54.7% | [6] 112% | [7] 89.5% | [8] 83.2% | [9] 46.9% | [10] 83.9%

CCN(CC)CCOc1ccc(C(=C(C)Cc2ccc(OC)cc2)c2ccc(OCCN(CC)CC)cc2)cc1
inactive: [1] 82.6% | [2] 81.3% | [3] 81.5% | [4] 62.6% | [5] 38.4% | [6] 19.9% | [7] 76.8% | [8] 52.6% | [9] 60.5%
active: [10] -78.2%

CC(=O)N1N=C(c2cc3ccccc3oc2=O)CC1c1cn(-c2ccccc2)nc1-c1ccc(C)cc1 (stereo not given)
inactive: [1] 100% | [2] 94.8% | [3] 101% | [4] 93% | [5] 104% | [6] 105% | [7] 97.4% | [8] 97.3% | [9] 103% | [10] 103%

O=C(/C=C/c1ccc(F)cc1)Nc1cccc2cccnc12
inactive: [1] 91.6% | [2] 97.8% | [3] 101% | [4] 98.5% | [5] 89.4% | [6] 108% | [7] 97.5% | [8] 107% | [9] 108% | [10] 114%

CN1CCN(Cc2ccc(NC(=O)c3cncc(C#Cc4cnc5ccc(OCC6COC6)nn45)c3)cc2C(F)(F)F)CC1
active: [1] -58% | [2] -65.2% | [3] -36.5% | [4] -72.3% | [5] -81% | [6] -33.4% | [7] -70.7% | [8] -68.7% | [9] -85.6% | [10] -76.3%

N#Cc1cccc(-c2cc(-c3ccc4c(c3)OCCO4)[nH]n2)c1
inactive: [1] 50% | [2] 72.2% | [3] 54.8% | [4] 43.5% | [5] 15% | [6] 75.5% | [7] 23.8% | [8] 47.8% | [9] 63.4% | [10] 20.2%

O=C(/C=C/c1cccc(C(F)(F)F)c1)Nc1cccc(C(F)(F)F)c1
active: [6] 7.77%
inactive: [1] 33.1% | [2] 64.2% | [3] 79.9% | [4] 58.4% | [5] 13.9% | [7] 33.8% | [8] 39% | [9] 76.4% | [10] 38.4%

C#Cc1nc(/C=C\CCCCCCC(=O)NO)cs1
inactive: [2] 74.2% | [3] 78.4% | [4] 79.7% | [5] 55.4% | [8] 67.6% | [10] 84.7%
active: [1] -63.5% | [6] -75.3% | [7] -59.8% | [9] -78.5%

COc1ccc(/C=N/NC(=O)c2c(N)nn(C)c2Nc2ccccc2)cc1
inactive: [1] 66.9% | [2] 51.6% | [3] 90% | [4] 38.8% | [5] 14.6% | [6] 46.8% | [7] 19.3% | [8] 57.1% | [9] 58% | [10] 35.8%

CC[C@]12CC(C(=O)OC)=C3Nc4ccccc4[C@@]34CCN(C14)[C@@H]1c3cc4c(cc3O[C@@H]1[C@H]2O)NC1=C(C(=O)OC)C[C@@]2(CC)C3N(CC[C@@]143)C[C@H]1O[C@H]12 (stereo not given in full)
active: [6] -2.19% | [7] 1.97% | [10] -1.32%
inactive: [1] 10.2% | [2] 18.9% | [3] 28.8% | [4] 29% | [5] 15.3% | [8] 21.9% | [9] 23.2%

O=S1SC(c2ccccc2)=NN1c1cc(F)cc(F)c1 (stereo not given)
active: [6] -25.2%
inactive: [1] 22.9% | [2] 45.4% | [3] 67.9% | [4] 48.6% | [5] 19.6% | [7] 34.6% | [8] 26% | [9] 34.9% | [10] 107%

O=c1[nH][nH]c(-c2ccc(F)cc2)c1-c1nc2ccccc2s1
inactive: [1] 89.9% | [2] 82.3% | [3] 88.7% | [4] 89.4% | [5] 92.2% | [6] 77.1% | [7] 92.9% | [8] 111% | [9] 107% | [10] 113%

CCOC(=O)c1ccc(NC2=C(Cl)C(=O)c3nc(C)ccc3C2=O)cc1
inactive: [1] 52% | [2] 85.5% | [3] 96.7% | [4] 113% | [5] 79.3% | [6] 103% | [7] 24.1% | [8] 94.3% | [9] 55.5% | [10] 58.9%

O=C(CSc1nnc(-c2ccc(Cl)cc2)n1-c1ccccc1)Nc1cccc(F)c1
inactive: [1] 23.6% | [2] 20.9% | [3] 36.7% | [4] 50.3% | [5] 17.4% | [6] 57.8% | [7] 52.2% | [10] 80.1%
active: [8] 2.72% | [9] 0.989%

O=S(=O)(Oc1ccc(-c2cn3ccsc3n2)cc1)c1cccc(C(F)(F)F)c1
inactive: [1] 109% | [2] 90.2% | [3] 103% | [4] 110% | [5] 104% | [6] 106% | [7] 94.6% | [8] 98.9% | [9] 102% | [10] 113%

Cc1nc(/N=C(N)/N=C(\N)c2cccc(Br)c2)sc1C
inactive: [1] 59.7% | [2] 73.1% | [3] 86.2% | [4] 50% | [5] 30.1% | [6] 88% | [7] 45.7% | [8] 56.8% | [9] 75.2% | [10] 55.6%

O=C(COc1ccc(/C=C2\C(=O)Nc3cc(Cl)ccc32)cc1)Nc1ccc(Cl)cc1
inactive: [1] 79.9% | [2] 79.1% | [3] 74.4% | [4] 76.7% | [5] 73.4% | [6] 90.8% | [7] 45.7% | [8] 68.8% | [9] 90.7% | [10] 81.3%

CC(C)(O)c1cncc(-c2ccc3ncc(C#N)c(N4CCc5cc(F)c(Cl)cc54)c3c2)c1
inactive: [1] 26.8% | [3] 11% | [5] 11.1% | [10] 14.5%
active: [2] -6.33% | [4] 1.17% | [6] -8.73% | [7] -2.54% | [8] 6.02% | [9] 8.75%

CCCCCCCCCCCC(=O)NC(C)(C)C(=O)N1CCCC1C(=O)NC(C)(C)C(=O)NC(C)(C)C(=O)N1CCCC1C(=O)NC(C)(C)C(=O)NC(C)(C)C(=O)N1CCCC1C(=O)NC(C)C(=O)NCCC(=O)NC(C)C(=O)NC(C)(C)C(=O)NC(C)(C)C(=O)NC(C)(C)C(=O)NCCC(=O)NC(C)(C)C(=O)NC(C)(C)C(=O)NC(C)(C)C(=O)NC(C)C(=O)NCCC(=O)O (stereo not given)
active: [1] -92.9% | [2] -61.8% | [3] -99.6% | [4] -93.3% | [5] -79.7% | [6] -96% | [7] -89.8% | [8] -77.9% | [9] -96.3% | [10] -89.2%

CCN(CC)S(=O)(=O)c1ccc(-c2nc(C(Cl)Cl)nc3cc(C)nn23)cc1
inactive: [1] 14.6% | [2] 69.7% | [3] 57.1% | [7] 56% | [9] 92.5%
active: [4] 5.6% | [5] 8.65% | [6] -5.03% | [8] 0.55% | [10] -18.7%
